# What was measured:
# Assay in all cases: PBM binding z-score (relative to random genomic background probes); higher = stronger binding; sequences stand for … in GC…GCGATTGACAGCGTAGAATGAAGG
# [1] = tested on: FXR:RXRa (NR concentration 270 nM, RXRa partner concentration 90 nM)
# Method in brief: (§1)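 Ligand-free nuclear receptor dimers were bound for 1 h to custom Agilent 4×180K protein-binding microarrays. Detection used antibodies against each partner (one per run). Binding z-scores rest on regression-normalized fluorescence, with random background probes as the reference.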
# [2] = tested on: LXRa:RXRa (NR concentration 270 nM, RXRa partner concentration 90 nM)
# Method in brief: as §1
# [3] = tested on: LXRa homodimer (NR concentration 270 nM)
# Method in brief: as §1
# [4] = tested on: LXRb:RXRa (NR concentration 270 nM, RXRa partner concentration 90 nM)
# Method in brief: as §1
# [5] = tested on: LXRb homodimer (NR concentration 270 nM)
# Method in brief: as §1
# [6] = tested on: PPARa:RXRa (NR concentration 270 nM, RXRa partner concentration 90 nM)
# Method in brief: as §1
# [7] = tested on: PPARg:RXRa (NR concentration 180 nM, RXRa partner concentration 90 nM)
# Method in brief: as §1
# [8] = tested on: PPARg:RXRa 270nM:90nM, anti-RXR (NR concentration 270 nM, RXRa partner concentration 90 nM)
# Method in brief: as §1
# [9] = tested on: PPARg:RXRa 30nM:10nM, anti-RXR (NR concentration 30 nM, RXRa partner concentration 10 nM)
# Method in brief: as §1
# [10] = tested on: PPARg:RXRa 90nM:30nM, anti-RXR (NR concentration 90 nM, RXRa partner concentration 30 nM)
# Method in brief: as §1
# [11] = tested on: PPARg:RXRa DBDmut IVT, anti-RXR (DBD mutation: RXRa K156A/R161A, NR concentration 270 nM, RXRa partner concentration 90 nM)
# Method in brief: as §1
# [12] = tested on: PPARg:RXRa IVT, anti-PPARg (NR concentration 270 nM, RXRa partner concentration 90 nM)
# Method in brief: as §1
# [13] = tested on: PPARg DBDmut:RXRa IVT, anti-PPARg (DBD mutation: PPARg1 K132A/R137A, NR concentration 270 nM, RXRa partner concentration 90 nM)
# Method in brief: as §1
# [14] = tested on: PPARg DBDmut IVT, anti-PPARg (DBD mutation: PPARg1 K132A/R137A, NR concentration 270 nM)
# Method in brief: as §1
# [15] = tested on: PPARg homodimer (NR concentration 180 nM)
# Method in brief: as §1
# [16] = tested on: PXR:RXRa (NR concentration 270 nM, RXRa partner concentration 90 nM)
# Method in brief: as §1
# [17] = tested on: PXR homodimer (NR concentration 270 nM)
# Method in brief: as §1
# [18] = tested on: RARa:RXR (NR concentration 270 nM, RXRa partner concentration 90 nM)
# Method in brief: as §1
# [19] = tested on: RARa homodimer (NR concentration 270 nM)
# Method in brief: as §1
# [20] = tested on: RARb:RXRa (NR concentration 270 nM, RXRa partner concentration 90 nM)
# Method in brief: as §1
Sequence,PBM binding z-score [1],PBM binding z-score [2],PBM binding z-score [3],PBM binding z-score [4],PBM binding z-score [5],PBM binding z-score [6],PBM binding z-score [7],PBM binding z-score [8],PBM binding z-score [9],PBM binding z-score [10],PBM binding z-score [11],PBM binding z-score [12],PBM binding z-score [13],PBM binding z-score [14],PBM binding z-score [15],PBM binding z-score [16],PBM binding z-score [17],PBM binding z-score [18],PBM binding z-score [19],PBM binding z-score [20]
GGAACGAGGGCATTTGAGTTGATAGCATGGCGAT,1.31,1.6,-0.156,0.482,-0.207,1.65,0.939,0.641,-0.0141,0.257,2.97,2.01,-0.643,-0.444,0.183,4,2.08,0.869,-0.446,1.96
ATCTCTAGGTAACAAGTCCAGTGAAAGAGAGGAC,0.652,0.256,0.362,0.148,0.685,0.632,1.2,1.71,0.317,1.45,3.01,2.6,0.767,1.29,0.367,0.433,0.215,0.195,0.924,0.473
AGTCAAAGTTCACTAGGTAACATAAGATTCAGCT,4.79,5.28,3.12,3.27,1.4,4.86,7.49,6.62,3.82,5.79,2.79,5.27,1.65,1.65,3.16,4.33,3.16,2.97,2.25,4.79
CTCGAAAGGTCGTGCTCAGGTGAGTTTACCAAAC,5.01,4.08,0.0619,3.31,0.366,4.6,1.98,3.86,1.67,2.65,0.999,1.89,0.777,0.0952,3.04,3.93,1.33,4.47,0.43,3.79
AGAATGAGGTTATAAGTAGATCAGGGAAGAAAGT,1.94,1.59,0.0372,1.73,0.269,2.96,2.67,2.94,1.34,2.45,3.03,2.5,0.674,0.782,1.83,1.47,0.923,1.88,0.571,1.25
TTACCAAGGTGAAAAGTCGTTGATGCACGCCTTG,0.666,0.719,-0.432,0.311,-0.57,2.25,2.75,4.56,2.5,4.19,1.72,2.64,0.0551,0.367,0.274,0.136,-0.523,0.987,-0.563,1.06
TCGAGTAGCTTAGTCGGGGCATTCAGCCAACATA,-0.445,-0.555,-0.699,-0.343,-0.785,-0.102,-0.707,-0.0775,0.66,0.255,0.289,-0.763,-1.22,-0.887,-1.34,-0.503,-1.1,-0.495,-0.83,-0.355
TCTAGCAGCCCAGAGGGTCACTCAAGAGGTACGG,0.547,0.531,-0.652,1.01,-1.12,1.92,0.566,1.13,1.45,1.2,0.523,-0.253,-0.749,-0.961,0.154,1.3,-0.683,2.44,-0.794,1.81
GCTGCTAGGTCAACTGATGGTCAGTTAAAGCTCG,3.99,3.11,0.245,2.35,0.46,3.74,2.8,3.25,0.658,2.06,4.66,4.13,-0.118,-0.331,1.79,1.64,-0.519,2.6,-0.0466,4.15
CCTTACGGGTCACTCCAGGGTATAGCATCGGAGT,4.69,6.8,0.368,3.85,-0.114,4.27,3.23,3.68,1.19,2.52,2.07,3.17,-0.61,-0.915,2.12,3.89,0.022,3.65,-0.123,3.54
TGTCAAAGTTCAAAGATAACGTAAGTATCCACAC,6.56,6.17,4.28,4.11,2.1,5.01,7.86,6.97,4.95,6.88,-0.252,3.78,1.64,1.45,2.47,4.66,3.83,3.6,1.54,4.92
CCTACTGGTCCAAAGGTCATTGATTCCAATGCTC,4.78,5.17,4.86,5.02,1.52,5.67,9.11,9.11,7.82,9.09,1.53,4.41,0.302,0.567,3.79,5.35,2.05,5.46,1.48,4.42
ATACCAAGGTGATCGTGAGGTCGTAGATACTAAC,1.57,1.07,0.236,0.929,-0.173,1.73,0.732,0.484,-0.23,-0.092,0.0521,1.54,0.536,0.745,0.811,2.2,0.811,2.21,0.262,1.33
CCGACTGGGGCAAAGGGTACCATACTCAGTACGA,-0.124,-0.144,-0.41,0.194,-1.06,3.81,8.34,7.63,6.97,8.88,3.56,4.9,-0.131,-0.788,1.03,-0.113,-0.353,0.544,-0.388,1.11
ATCTCAAGGTAAGACTCAGTTCAGTGAAGAACGC,0.749,0.642,0.594,0.258,0.655,0.216,0.033,0.104,0.217,0.104,0.2,0.426,0.753,0.498,0.782,1.47,1.54,0.694,1.1,0.614
CGTCCAAGATCAGCAGGTCAGTGAAAGCGACGTG,0.239,0.32,0.0834,0.195,-0.306,0.671,0.0765,0.227,-0.568,-0.405,0.000191,-0.104,-0.863,-0.238,0.712,0.136,-0.221,0.583,-0.407,1.97
CCTACCGGGCCAAGGTCATTGATCAGTCAAAGCA,3.14,3.01,1.23,2.66,-0.522,3.66,1.86,2.48,0.154,1.76,0.244,1.19,-0.794,-1.36,1.88,3.79,1.52,4,0.296,3.42
ATAACGAGGGCACGCTGAGTTGATAGCAGAGTAG,0.657,1.11,-0.0272,0.34,0.00771,2.24,2.45,1.88,0.803,1.22,4.2,4.09,1.98,1.47,0.669,1.83,0.518,1.04,-0.277,2.61
CCTCCTGGGCCACGAAAGGTCATTGATTCAGTGA,3.25,5.1,4.52,4.15,-0.0448,4.14,1.39,2.94,0.283,2.02,0.578,2.2,-0.811,-1.6,1.96,5.33,0.829,4.92,0.516,3.97
CCTTAAGGGTCACTGACAGGTTATAGCATTTGGA,7.39,5.66,0.887,5.01,0.447,6.24,6.29,6.19,2.45,4.77,3.94,4.19,0.865,0.0136,3.85,4.69,0.0863,5.85,1.33,5.18
AGTCTAAGTTCACTAGGTAACGTAAGATTCAGCT,2.84,3.02,0.822,1.84,0.221,3.63,2.98,3.85,1.57,3.02,2.75,3.66,0.895,1.1,1.24,3.63,4.11,1.93,0.914,3.58
GGTGCTAGGTCAGGTTGGTCAGCTAACGGGTACG,1.56,1.33,0.61,1.09,0.134,1.71,1,1.8,0.315,1.35,2.64,3.08,-0.502,-0.0479,1.8,0.63,0.481,1.2,1.12,3.56
TGTCAAAGTTCAACGGTAACGTAAGTATCCACAC,6.73,5.85,4.19,3.92,1.33,5.05,8.27,7.38,5.3,6.83,0.0114,4.34,1.07,1.67,3.02,4.77,3.78,4.08,1.62,5.03
ACTAGCAGGCCAAGGGTCCCTCAAGATTAGTCCG,-0.253,-0.502,-0.631,-0.64,-1.13,1.09,2.3,4.09,1.73,3.84,0.0687,0.882,-0.919,-0.963,-0.0936,-0.598,-0.427,-0.327,-1.05,0.381
CGTCCTAGGTCATAGGAGGTCAGTGAAGACAGAT,5.53,6.34,3.87,5.18,0.0467,4.91,3.72,4.05,1.4,3.09,3.43,4.34,-0.339,-0.4,2.53,6.01,1.28,4.21,1.08,4.6
CCTAGCAGGCCAGGGTCCCTCAAGCATTTCGCTT,-0.373,-0.567,-0.782,-0.712,-1.31,-0.381,-0.884,-0.699,-1.41,-0.959,-0.423,-0.501,-1.5,-1.43,-0.522,-0.483,-0.449,-0.227,-0.786,-0.0655
CCAAGTTGGTCAAGGTCACACACGCTATAGGTAC,4.98,4.1,1.98,3.73,0.363,4.23,3.48,4.02,1.45,3.14,2.97,3.8,0.633,0.94,3.54,4.6,4.77,4.56,1.99,4.27
CCAGACAGGTGAGAAGGTAACCCAGCCTCGATTA,0.179,0.277,-0.0873,0.148,0.023,0.739,0.689,0.473,-0.12,0.118,1.18,0.79,-0.0117,-0.618,0.918,-0.0868,0.187,0.417,0.439,0.682

# Reference: the supplement of paper PMC6555819
